D2 PAM-1 – Beta-Arrestin HTS for Positive Allosteric Modulators of the Human D2 Dopamine Receptor: Potentiators | D(2) dopamine receptor (Homo sapiens), P14416 | DiscoveRx D2 beta-arrestin cells, luminescence, 90 min; 100% = 57 uM dopamine signal | potentiation, % (test concentration not listed) | hit rate 0.23% among 360,000 | AID 624464, 2012; in the data active = potentiation above about 50%; inconclusive = mostly about 30% to 49%
Target sequence (P14416 whole entry, looked up): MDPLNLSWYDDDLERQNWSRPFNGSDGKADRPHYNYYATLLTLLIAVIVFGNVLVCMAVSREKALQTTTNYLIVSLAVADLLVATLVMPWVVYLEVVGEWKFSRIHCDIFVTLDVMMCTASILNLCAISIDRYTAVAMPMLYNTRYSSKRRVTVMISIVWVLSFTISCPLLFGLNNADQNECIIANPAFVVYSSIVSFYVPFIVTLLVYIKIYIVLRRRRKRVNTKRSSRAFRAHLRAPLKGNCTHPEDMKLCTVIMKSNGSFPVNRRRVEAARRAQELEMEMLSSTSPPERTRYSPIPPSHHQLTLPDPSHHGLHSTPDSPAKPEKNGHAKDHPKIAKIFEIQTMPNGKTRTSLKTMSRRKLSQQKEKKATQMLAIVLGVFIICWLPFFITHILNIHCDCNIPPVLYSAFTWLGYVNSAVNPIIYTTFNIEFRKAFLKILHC
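PathHunter D2 cells, attached overnight at 37 deg C, received compound in DMSO plus dopamine at EC20 (50 nM final) for 90 min at 37 deg C. Beta-arrestin recruitment was read as luminescence after 1 h with detection reagent at ambient temperature.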
D2 antagonist – HTS Assay for Allosteric Antagonists of the Human D2 Dopamine Receptor: Primary Screen for Antagonists. inhibition, % at 10 µM. HEK293 TREx D2 cells, calcium flux, dopamine EC80. hit rate 2% among 340,000; in the data active = inhibition above about 30%; inactive = below that, where a call was filed; note: 0% is about no effect
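Dopamine at EC80 is the agonist stimulus; test compounds precede it by 180 s. Calcium flux read kinetically in a force-coupled, inducible HEK293 T-REx D2 cell line.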
D2 ag-1 – Beta-Arrestin HTS for Positive Allosteric Modulators of the Human D2 Dopamine Receptor: Agonists; D(2) dopamine receptor (Homo sapiens), P14416; DiscoveRx PathHunter D2 beta-arrestin, luminescence, 90 min; 100% = 57 uM dopamine signal; activation, % (concentration not given with the values); hit rate 0.084% among 360,000; in the data active = activation above about 40%; inconclusive = between about 15% and that limit
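Agonist mode: compounds alone added to overnight-plated D2 PathHunter cells for 90 min at 37 C, with 57 uM final dopamine (EC100) defining full response. Beta-arrestin recruitment detected by chemiluminescent reagent, read after 1 h at ambient temperature.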
D2 PAM-2 – HTS Assay for Positive Allosteric Modulators of the Human D2 Dopamine Receptor: Primary Screen for Potentiators; hit rate 0.34% among 340,000; AID 485347, 2010; potentiation, % at 10 µM; D(2) dopamine receptor (Homo sapiens), P14416; HEK293 T-REx D2, calcium flux, EC20 dopamine potentiation;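 active = potentiation over 3 SD above the plate norm, cut at about 30% in these data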; note: 0% is about no effect
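Tetracycline-induced HEK293 T-REx cells force-coupled to calcium signalling expressed D2; compounds were pin-added after a 10 s baseline, read kinetically 180 s, then an EC20 dopamine challenge followed with a further 180 s calcium read.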
D2 ag-2 – HTS Assay for Allosteric Agonists of the Human D2 Dopamine Receptor: Primary Screen for Agonists; D(2) dopamine receptor (Homo sapiens), P14416; HEK293 T-REx D2 cells, calcium flux agonist mode; activation, % at 2 µM; hit rate 0.53% among 340,000;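 active = activation over 3 SD above normal in the single-dose calcium agonist read, cut at about 30% in these data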; note: 0% is about no effect
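Calcium-flux readout, 1 cycle/sec over 180 s following compound pin transfer, in inducible HEK293 Trex D2 cells (force-coupled); dopamine controls included. Positive calcium responses during this window marked compounds as potential agonists.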
Numbers without * were called inactive; ? = inconclusive; . = no result shown. In the library only some 2.4% were active in any assay of this set; here they are far more common.

SMILES | D2 PAM-1 | D2 antagonist | D2 ag-1 | D2 PAM-2 | D2 ag-2
CCOC(=O)/C(=C\c1ccc(OC)c(OC)c1)C(=O)c1cccnc1 | -5 | 2 | -2 | 40* | 3
CC1CCN(S(=O)(=O)c2ccc3c(ccc(=O)n3CC(=O)NCc3ccccc3Cl)c2)CC1 | . | . | . | -1 | 1
COc1cccc(NC(=O)C2C3C=CC(O3)C2C(=O)NCc2cccnc2)c1 (stereo not drawn) | -22 | 44* | -2 | -15 | -1
CCCn1c(C)nc2cc(Cl)c(N3CCN(c4nc(-c5ccc(C)cc5)cs4)CC3)cc21 | -10 | 40* | -2 | 3 | 0
CCC1CCCCN1CCCNC(=O)CS(=O)Cc1nc(-c2ccc(OC)c(OC)c2)oc1C (stereo not drawn) | -8 | 36* | -4 | 2 | 2
CCN(CC)c1cc(C)c2cc(NC(=O)/C=C/c3ccccc3OC(C)C)ccc2n1 | . | . | . | -8 | -1
COc1ccc(OC)c(NC(=O)[C@H](CSCc2ccccc2)N2Cc3ccccc3C2=O)c1 | . | . | . | -1 | 0
Cc1ccc(SCCOCCN2CC(C)OC(C)C2)cc1 (stereo not drawn) | -23 | 20 | -2 | 21 | 0
O=C(Nc1ccc(Br)cc1F)C(NS(=O)(=O)c1cccc2nsnc12)c1ccccc1 (stereo not drawn) | . | . | . | -8 | -1
CC(NC(=O)c1ccco1)C(c1cccs1)N1CCN(c2ccccc2F)CC1 (stereo not drawn) | 8 | 22 | -1 | 38* | -1
Cc1cc(CN2CCC(n3nccc3NC(=O)c3ccccc3Cl)CC2)cc(C)c1O | -20 | 55* | -3 | -19 | 1
CC(C)CCn1c(O)c(N=NC(=O)Cn2ccc(C(F)(F)F)n2)c2ccccc21 | -3 | 8 | -5 | -2 | 0
CCC(C)Sc1nc2c(c(=O)[nH]c(=O)n2C)n1CC(O)COc1ccccc1C (stereo not drawn) | -2 | 30* | -2 | -6 | 0
Cc1ccc(C(=O)NCCc2nnc3ccc(SCC(=O)Nc4ccccc4C)nn23)cc1 | -6 | 41* | 0 | 3 | 0
COc1ccccc1NC(=O)/C(C#N)=C/c1c(C)nn(-c2ccc(F)cc2)c1Cl | -2 | -4 | 3 | -13 | 32*
O=C(CCc1nnc2n(Cc3ccccc3Cl)c(=O)c3ccccc3n12)NCCCN1CCOCC1 | -10 | -8 | -1 | -5 | 1
COc1cccc(C2CC(=O)Nc3c2ccc(C)c3C)c1OC (stereo not drawn) | . | . | . | 0 | 6
COc1ccc(-c2cn[nH]c2-c2ccc(OCc3ccc(F)cc3)cc2O)cc1OC | -10 | 45* | 3 | -11 | -1
CCc1ccc(-c2cc(C)no2)cc1S(=O)(=O)N1CCN(c2ccc(F)cc2)CC1 | -13 | 36* | -1 | -9 | 1
O=C(O)c1ccccc1-c1ccccc1C(=O)NNc1ccccc1 | 5 | -28 | -4 | -5 | 37*
O=C1c2oc3ccccc3c(=O)c2C(c2cccnc2)N1CCCN1CCOCC1 (stereo not drawn) | -12 | 35* | -3 | 2 | 0
Cc1cc(C)cc(N(C(=O)c2ccco2)C(C(=O)NC2CCCC2)c2ccncc2)c1 (stereo not drawn) | 8 | 37* | -1 | 4 | -1
COc1cc2oc(=O)c(Br)c(C)c2c(OC)c1OC | -2 | 39* | -1 | -1 | -1
COCCn1c(CN2CCN(c3cccc(Cl)c3)CC2)nc2c1c(=O)n(C)c(=O)n2C | -8 | 3 | 0 | -6 | 1
O=C(N/N=C/c1ccc(O)cc1)c1csc2ccccc12 | -5 | 32* | 1 | 4 | 0
COc1ccc(-c2nc3sc(CCNC(=O)Cc4ccc(F)cc4)c(C)n3n2)cc1 | . | . | . | 2 | -5
CCOc1ccccc1NC(=O)C1CCCN(S(=O)(=O)c2cccs2)C1 (stereo not drawn) | . | . | . | -5 | 0
CN1/C(=C\C=C2/SC(=S)NC2=O)C(C)(C)c2ccccc21 | -14 | 16 | -11 | -8 | 41*
